Source: PubChem BioAssay AID999 (SRMLSC, 2007)
Active and inactive are the calls of the source.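 How the source made its calls: active means viability at or below 21.59%, 3 SD under the median of tested compounds; inactive means the rest.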

assay: viability loss in PTEN-deleted cells – cell-based, validation, diverse DP compound set (AID 999); conditions: HCT116 PTEN-null viability, CellTiter-Glo, 60 h; at 10 µM; hits give low values;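 further: 100% = median luminescence of untreated cell control wells and 0% = no signal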

SMILES	viability
COc1cc([C@@H]2c3cc4c(cc3[C@H](O)[C@H]3COC(=O)[C@H]23)OCO4)cc(OC)c1OC	24.6% (inactive)
CN1C2CCC1CC(OC(=O)C(CO)c1ccccc1)C2 (stereo unspecified)	94.2% (inactive)
O=c1c(-c2ccc(O)cc2)coc2cc(O)ccc12	89.7% (inactive)
COc1cc(Cc2cnc(N)nc2N)cc(OC)c1OC	102% (inactive)
CC(C)NCC(O)COc1cccc2ccccc12 (stereo unspecified)	89.1% (inactive)
COc1ccc(/C=C/c2cc(OC)cc(=O)o2)cc1	85.2% (inactive)
COc1ccc2c3c1O[C@H]1C[C@@H](O)C=C[C@@]31CCN(C)C2	91.7% (inactive)
CC1(C)[C@@H](O[C@H]2O[C@H](C(=O)O)[C@@H](O)[C@H](O)[C@H]2O[C@@H]2O[C@H](C(=O)O)[C@@H](O)[C@H](O)[C@H]2O)CC[C@]2(C)[C@H]3C(=O)C=C4[C@@H]5C[C@@](C)(C(=O)O)CC[C@]5(C)CC[C@@]4(C)[C@]3(C)CC[C@@H]12	103% (inactive)
CNCCC(Oc1ccc(C(F)(F)F)cc1)c1ccccc1 (stereo unspecified)	85.8% (inactive)
CC(C)=CCC[C@](C)(O[C@@H]1O[C@H](CO)[C@@H](O)[C@H](O)[C@H]1O)[C@H]1CC[C@]2(C)[C@@H]1[C@H](O)C[C@@H]1[C@@]3(C)CC[C@H](O[C@@H]4O[C@H](CO)[C@@H](O)[C@H](O)[C@H]4O[C@@H]4O[C@H](CO)[C@@H](O)[C@H](O)[C@H]4O)C(C)(C)[C@@H]3[C@@H](O)C[C@]12C	92% (inactive)
CCOC(=O)c1ncn2c1CN(C)C(=O)c1cc(F)ccc1-2	95.3% (inactive)
